# Measurements taken from PubChem BioAssay AID2751 (The Scripps Research Institute Molecular Screening Center, 2010).
# Where “and” joins values, the source holds several entries; their conditions need not be identical. Equal entries are not always repeated. Out of some 320,000 compounds screened, about 2,200 (0.69%) were called active. No stated cut-off is given here; in the data, active means inhibition above about 43%; inactive means the rest. For the sample, actives were picked, then their nearest neighbours and some compounds at random. Some compounds were tested as several samples or in several runs, with calls that do not always agree.
# Target: Prolyl endopeptidase-like (Homo sapiens) (UniProt Q4J6C6)
# Test: human PREPL activity-probe blockers – biochemical, fluorescence polarization, primary screen (AID 2751);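 further: 0% = enzyme with DMSO and 100% = wells lacking enzyme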
# Settings: recombinant PREPL, fluorescence polarization activity-based probe; at 5.96 µM; stronger effect = higher value
# Chain of Prolyl endopeptidase-like (Homo sapiens) (Q4J6C6 whole entry, looked up): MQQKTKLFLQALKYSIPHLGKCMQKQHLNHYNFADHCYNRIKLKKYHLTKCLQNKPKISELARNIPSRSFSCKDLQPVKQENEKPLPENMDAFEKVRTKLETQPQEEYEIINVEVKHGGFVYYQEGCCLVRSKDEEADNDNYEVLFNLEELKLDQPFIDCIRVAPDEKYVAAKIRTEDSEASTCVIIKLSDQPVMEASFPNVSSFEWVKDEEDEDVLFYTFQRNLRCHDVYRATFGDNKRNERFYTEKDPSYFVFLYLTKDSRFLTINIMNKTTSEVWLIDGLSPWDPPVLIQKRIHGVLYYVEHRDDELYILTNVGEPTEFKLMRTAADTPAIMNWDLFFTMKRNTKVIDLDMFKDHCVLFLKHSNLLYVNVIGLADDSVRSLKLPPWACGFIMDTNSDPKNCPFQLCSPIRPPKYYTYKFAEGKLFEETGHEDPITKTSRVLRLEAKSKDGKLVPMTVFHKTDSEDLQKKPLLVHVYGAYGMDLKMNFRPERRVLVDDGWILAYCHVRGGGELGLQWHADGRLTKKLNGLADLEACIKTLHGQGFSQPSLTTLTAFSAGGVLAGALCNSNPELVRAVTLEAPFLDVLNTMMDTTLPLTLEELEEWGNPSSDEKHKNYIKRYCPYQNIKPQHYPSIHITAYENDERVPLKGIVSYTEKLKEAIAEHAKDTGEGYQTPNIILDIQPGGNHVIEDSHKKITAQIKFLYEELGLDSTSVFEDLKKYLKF
row,Compound,inhibition
1,Cc1noc(C)c1COC(=O)c1cc2ccccc2cc1O,3.42% (inactive)
2,CCCc1cc(=S)n2c([nH]c3ccccc32)c1C#N,16% (inactive)
3,Cc1n[nH]c(C)c1S(=O)(=O)N1CCCC(C(=O)Nc2ccc(Br)cc2)C1 (stereo not drawn),-17.7% (inactive)
4,O=C(Nc1cccc(S(=O)(=O)N2CCOCC2)c1)C12CC3CC(CC(C3)C1)C2,12.3% (inactive)
5,C=CCNC(=O)c1sc(SC)cc1-c1ccc(Cl)cc1,1.62% (inactive)
6,Cc1cccc2nc(CNc3ccc(F)cc3)cn12,-2.47% (inactive)
7,CCN(CC)CC(=O)Nc1sc2c(c1C(=O)c1ccccc1C)CCC2,5.23% (inactive)
8,CCN1/C(=C/c2ccc3ccc(C)cc3[n+]2CC)Sc2ccccc21,53.4% (active)
9,Cc1cc(-c2nnc(SCC(=O)Nc3ccc(F)cc3)n2N)n[nH]1,-0.73% (inactive)
10,CC(Oc1ccc(F)cc1)C(=O)Nc1ccccc1C(=O)NC1CC1 (stereo not drawn),-10.5% (inactive)
11,CC1CCC2(CC1)NC(=O)N(CC(=O)c1ccc3c(c1)OCO3)C2=O (stereo not drawn),11.2% (inactive)
12,O=C1c2ccccc2C(=O)c2c1cccc2N1CCN(CCO)CC1,10% (inactive)
13,COC(=O)[C@H]1[C@H]2C[C@H]3c4[nH]c5ccccc5c4CCN3C[C@@H]2CC[C@@H]1O,16.7% (inactive) and 45.8% (active)
14,CCCc1cc(=O)[nH]c2nnc(SCC(=O)Nc3nnc(SCC)s3)n12,0.4% (inactive)
15,NS(=O)(=O)c1ccc(CNC(=O)c2ccc(Cl)cc2[N+](=O)[O-])cc1,13.1% (inactive)
16,COc1cc(NC(=O)COC(=O)CSc2ccc3ccccc3c2)c(C)cc1[N+](=O)[O-],26.5% (inactive)
17,O=C(Nc1c2c(nn1-c1ccccc1)CS(=O)(=O)C2)C1CCCC1,11.5% (inactive)

row,Compound,inhibition
1,O=C(CNC(=O)c1ccc(F)cc1)c1ccccc1,-2.4% (inactive)
2,CC(C)CCNc1nc(N2CCCC2)c2c(c1C#N)CCN(C)C2,55.6% (active)
3,COc1ccc(CSc2nnnn2-c2ccc(O)cc2)cc1F,-18.7% (inactive)
4,CCCNCc1cc(OCC)c(OCC(=O)Nc2ccccc2)cc1Br,-9.46% (inactive)
5,COc1ccc(C2NC(=O)C(=O)/C2=C(\O)c2ccc(Cl)cc2)cc1OC (stereo not drawn),2.96% (inactive)
6,O=C(c1cccc(C(=O)N2CCN(c3ccc(F)cc3)CC2)c1)N1CCN(c2ccc(F)cc2)CC1,62.3% (active)
7,CC(C)Oc1ccc(Oc2ccc(C(F)(F)F)cn2)cc1,14.7% (inactive)
8,COc1ccccc1CNC(=O)CSc1nc(=O)n(Cc2ccncc2)c2c1CCC2,2.55% (inactive)
9,C=C1C2C[C@H](O)C(C)(C)[C@@]2(O)[C@H](O)C[C@]23C[C@@](C)(O)[C@H](CC[C@H]12)[C@H]3O (stereo partly drawn),-4.1% (inactive)
10,COc1ccc(CNc2ncnc3ccccc23)cc1,-16.5% (inactive)
11,CC[N+](C)(CC)CCC[n+]1c(-c2ccccc2)c2cc(N)ccc2c2ccc(N)cc21,65.2% (active)
12,CCC(=O)Nc1cc(C(F)(F)F)ccc1N1CCCC1,8.09% (inactive)
13,O=C1c2cccc3cccc(c23)C(=O)N1CCCCCc1n[nH]c(=S)o1,1.95% (inactive)
14,CCC(CO)Oc1cc(NC(=O)c2cccc(F)c2)c2ncn(C(C)C)c2c1 (stereo not drawn),3.94% (inactive)
15,C[C@H](NC(=O)c1ccccc1)C(=O)OCC(=O)c1c[nH]c2ccccc12,-2.69% (inactive)
16,CC(C)n1cnc2c(NCc3ccccc3)cc(OCC3CCN(C)CC3)cc21,83.8% (active)
